Reference: the supplement of paper PMC12067093, “Discovery and optimisation of a covalent ligand for TRIM25 and its application to targeted protein ubiquitination” (Chemical Science, 2025)
The full data set covers some 21,000 targets. This sample favours those with the largest changes.

Compound: CC1Cc2ccccc2N1C(=O)C1CCCN(C1)C(=O)CCl (mixture of isomers) [TRIM25 ligand 11 (diastereomer mixture)]
Test: probe-labelled cysteine peptide fold change vs DMSO (competition) (log2 fold change); higher = less target engagement (more negative = stronger competition)
Conditions: 10 µM; THP-1; incubation time: 4 h
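Also: competitive chemoproteomic profiling in live THP-1 cells with an iodoacetamide desthiobiotin (IA-DTB) probe, comparing probe-labelled peptide intensities in compound-treated cells against DMSO-treated controls.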

Target | probe-labelled cysteine peptide fold change
MIS18A_Q9NYP9_85_AQLEEEAAAAEERPLVFLCSGCR (UniProt Q9NYP9) | -0.0813
MGMT_P16455_145_GNPVPILIPCHR (UniProt P16455) | -0.499
MIA3_Q5JRA6_1513_AGLEDECK (UniProt Q5JRA6) | 0.0174
NBAS_A2RRP1_1634_QLHCYNER (UniProt A2RRP1) | 0.000992
MAP4_P27816_635_CSLPAEEDSVLEK (UniProt P27816) | -0.069
MCM5_P33992_221_CVDFQTLK (UniProt P33992) | -0.0141
MTA2_O94776_209_ALDCSSSIR (UniProt O94776) | -0.025
MOV10_Q9HCE1_650_LVSAQFPIDHFTHIFIDEAGHCMEPESLVAIAGLMEVK (UniProt Q9HCE1) | 0.00257
MBIP_Q9NS73_243_DCGNQAVEER (UniProt Q9NS73) | -0.0155
MATR3_P43243_230_CRDDSFFGETSHNYHK (UniProt P43243) | 0.0188
MYO18A_Q92614_1046_LHFVHCFLPVAEGWAGEPR (UniProt Q92614) | 0.231
MED7_O43513_223_DAALCVLIDEMNERP (UniProt O43513) | 0.0565
MTHFS_P49914_180_EQICLQVPVNENDMK (UniProt P49914) | -0.00999
MICAL2_O94851_1059_PHFIHCK (UniProt O94851) | 0.00568
MYCBP2_O75592_4406+4413_NEEHCLPCLHGCDK (UniProt O75592) | -0.0669
MAD1L1_Q9Y6D9_662_LTSLYAEHPGDCLIFK (UniProt Q9Y6D9) | 0.00589

Target | probe-labelled cysteine peptide fold change
MBTPS2_O43462_386_SSSSSFCIIPSLETHTR (UniProt O43462) | -0.0619
MED1_Q15648_302_WTPSFSSITSANSVDLPACFFLK (UniProt Q15648) | -0.00458
MAP1S_Q66K74_841_HDPLPDPLKVPPPLPDPSSICMVDPEMLPPK (UniProt Q66K74) | -0.202
MRPL38_Q96DV4_290_QDQPIDFSEDARPSPCYQLAQR (UniProt Q96DV4) | -0.028
MTF2_Q9Y483_133_CGQGYHQLCHTPHIDSSVIDSDEK (UniProt Q9Y483) | 0.12
LYPLA2_O95372_213_TYPGVMHSSCPQEMAAVK (UniProt O95372) | 0.0451
MTA3_Q9BTC8_109_CSVALLNETESVLSYLDK (UniProt Q9BTC8) | 0.851
MIF4GD_A9UHW6_150_EEEVDCLVLQLHR (UniProt A9UHW6) | 0.222
MTMR3_Q13615_81_ESLVNVPLQLIESVECR (UniProt Q13615) | 0.553
METTL18_O95568_48_CSAEQFDLPQDHLWEHK (UniProt O95568) | -0.285
MCL1_Q07820_286_TINQESCIEPLAESITDVLVR (UniProt Q07820) | -0.36
MINK1_Q8N4C8_129_EDCIAYICR (UniProt Q8N4C8) | 0.00524
NCAPG_Q9BPX3_177_DDECPVVNAYATLIENDSNPEVR (UniProt Q9BPX3) | -0.316
MTMR3_Q13615_188_LCGSYPQELIVPAWITDK (UniProt Q13615) | 0.105
MAN2C1_Q9NTJ4_29_FVSPLYFTDCNLR (UniProt Q9NTJ4) | 0.111

Same assay, conditions: 50 µM; THP-1; incubation time: 4 h

Target | probe-labelled cysteine peptide fold change
MGMT_P16455_145_GNPVPILIPCHR (UniProt P16455) | -1.05
NBAS_A2RRP1_1634_QLHCYNER (UniProt A2RRP1) | -0.0554
MAP4_P27816_635_CSLPAEEDSVLEK (UniProt P27816) | -0.135
MCM5_P33992_221_CVDFQTLK (UniProt P33992) | 0.0951
MBIP_Q9NS73_243_DCGNQAVEER (UniProt Q9NS73) | -0.0072
MATR3_P43243_230_CRDDSFFGETSHNYHK (UniProt P43243) | -0.0509
MYO18A_Q92614_1046_LHFVHCFLPVAEGWAGEPR (UniProt Q92614) | 0.422
MED7_O43513_223_DAALCVLIDEMNERP (UniProt O43513) | -0.131
MICAL2_O94851_1059_PHFIHCK (UniProt O94851) | 0.0284
MAD1L1_Q9Y6D9_662_LTSLYAEHPGDCLIFK (UniProt Q9Y6D9) | -0.0309
MED1_Q15648_302_WTPSFSSITSANSVDLPACFFLK (UniProt Q15648) | 0.123
MTF2_Q9Y483_133_CGQGYHQLCHTPHIDSSVIDSDEK (UniProt Q9Y483) | 0.228
MTMR3_Q13615_81_ESLVNVPLQLIESVECR (UniProt Q13615) | -0.00809
MCL1_Q07820_286_TINQESCIEPLAESITDVLVR (UniProt Q07820) | -0.583
NCAPG_Q9BPX3_177_DDECPVVNAYATLIENDSNPEVR (UniProt Q9BPX3) | -0.473
MTMR3_Q13615_188_LCGSYPQELIVPAWITDK (UniProt Q13615) | 0.265
